Screens deposited in PubChem by several laboratories.
CF NFkB inh = blocks PAF-induced NF-kB reporter in cystic fibrosis cells; KKLEB NF-kB-GFP reporter, GFP fluorescence overnight; inhibition, % at 5 µM; 360,000 tested, 0.86% active;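 active means at least 50% inhibition at 5 µM, scaled per plate between neutral and stimulator controls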;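 further: PAF is a Pseudomonas aeruginosa culture filtrate used as stimulus; plate controls were PAF-stimulated DMSO wells for no effect and unstimulated DMSO wells for full effect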
KKLEB tox = reduces viability of KKLEB cystic fibrosis airway cells | KKLEB CF airway cells viability, ATPlite luminescence, overnight; active compounds read low; cells stimulated with P. aeruginosa culture filtrate | activity change (cytotoxicity), % at 5 µM | 360,000 tested, 0.36% active;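 active means corrected activity change at or below -50% at 5 µM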
Shn3 3UTR inh = reduces Shn3 3'UTR luciferase signal in osteoblasts; Clone20 osteoblast Shn3 3'UTR firefly luciferase, 24 h; inhibition, % at 12.5 µM; 360,000 tested, 0.52% active; AID 588674;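 active means mean inhibition of at least 75% with every replicate also reaching 75%; inconclusive means mean inhibition at least 75% but some replicate below; inactive means mean inhibition below 75%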;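 further: 0% = median of neutral control wells and 100% = pilot-screen positive control compound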
TRPM1 prom inh = MITF TRPM1 promoter inhibition in SK-MEL-5 cells. 330,000 tested, 0.83% active. SK-MEL-5 TRPM1 promoter luciferase, 24 h. inhibition, % at 12.5 µM. AID 488899;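 active means mean inhibition across replicates of 60% or more, whatever share of single replicates reaches that level; inconclusive means some that reach 60%, reason not given; inactive means mean inhibition across replicates below 60%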
HIF-2a inh = blocks HIF-2a reporter activity; inhibition, % at 18.8 µM; AID 624352; 360,000 tested, 0.72% active; 786-0 RCC cells HIF-2a reporter, luciferase luminescence, overnight;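 active means inhibition of the luminescence signal of 40% or more relative to plate controls, in a single-dose primary screen at 18.75 µM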
Peg3 promoter = inhibitors of Peg3 promoter; HeLa PEG-Prom luciferase reporter, luminescence, overnight; inhibition, % at 20 µM; 360,000 tested, 1.7% active; AID 588405;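 active means inhibition of at least 50% at 20 µM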
An asterisk follows results filed as active; ? = inconclusive; / = no result given. The list is not random: actives were taken first. Their share in the collection is about 2.8%.

SMILES	CF NFkB inh	KKLEB tox	Shn3 3UTR inh	TRPM1 prom inh	HIF-2a inh	Peg3 promoter
COc1cc(SC)ccc1C(=O)Nc1ccc(C)cc1	3	-31	-124	-16	-230	-250
C=CCOc1ccc(CN(C)C(=O)CNC(=O)c2ccc(-c3ccccc3)cc2)cc1	-9	16	50	17	-22	0
Cc1ccc(NC(=O)N2CCC(=O)N2)cc1	-3	4	-15	-3	-134	-13
Cc1ccc(C(=O)Sc2cccccc2=O)cc1	-6	-17	96*	83*	29	103*
Cc1nc2ncnn2c(C)c1CCC(=O)N1CCN(c2ccccn2)CC1	-1	1	-5	14	8	9
O=S(=O)(NC1c2cccc3cccc(c23)C1N1CCNCC1)c1ccc(Cl)cc1 (stereo not drawn)	24	-19	42	20	11	77*
CCN(CC)S(=O)(=O)c1ccc(N2CCOCC2)c(NC(=O)c2nn(C(C)C)c(=O)c3ccccc23)c1	18	-10	86*	/	22	42
Cn1c(=NC(=O)CCl)sc2ccccc21	94*	-86*	-17	25	-81	35
C/C(=N\NC(=O)c1cccnc1)c1ccc(OC2OCCOC2Oc2ccc(/C(C)=N/NC(=O)c3cccnc3)cc2)cc1 (stereo not drawn)	-26	9	14	-1	8	18
O=C(OCC(=O)N1CCc2ccccc2C1)c1ccc(Cl)c([N+](=O)[O-])c1	12	-6	12	11	24	99*
CCS(=O)(=O)c1ccc(N=Nc2ccc(O)c3ncccc23)c(OC)c1	45	-27	95*	66*	12	48
O=C(CSc1nnc(-c2ccncc2)n1Cc1ccco1)Nc1nc(-c2ccccc2)cs1	43	-55*	45	29	2	22
O=C(O)CCCCCCCC(=O)O	-5	-13	19	-5	0	1
CCOC(=O)c1c(-c2ccc(-c3ccccc3)cc2)csc1NC(=O)CNCCN(C)C	17	-8	50	39	19	103*
Cc1cc(O)c(Sc2ncn[nH]2)cc1NS(=O)(=O)c1ccc(Cl)cc1	19	2	-6	-2	11	7
CCc1ccc(C(=O)Nc2nc(C)cs2)s1	-6	-2	-17	10	56*	-108
O=C(N/N=C/c1cc([N+](=O)[O-])ccc1Cl)c1cc(-c2ccccc2)nc2ccccc12	5	11	-7	16	12	8
CCOc1cc(Br)cc(/C=N/NC(=O)c2cccnc2)c1O	2	-1	92*	49	-7	62*
Cc1ccc(S(=O)(=O)CCC(=O)OCC(=O)NC(=O)c2ccccc2)cc1	16	-4	3	-2	4	-17
CC(Nc1ncnc2ccccc12)c1ccccc1 (stereo not drawn)	-12	-8	88*	24	9	1
CS(=O)(=O)c1ccc(C(=O)NC2CCCc3ccccc32)cc1 (stereo not drawn)	-2	8	-5	2	9	16
NC(=O)c1cccc(-c2cnc(N)c(C(=O)c3cccnc3)n2)c1	52*	6	-5	61*	38	62*
Cc1cc(C)c(S(=O)(=O)c2cccc(Cl)c2)c(=O)[nH]1	-2	-3	0	3	19	-7
Cc1ccc(NC(=O)c2oc3ccccc3c2COC(C)C)cc1S(=O)(=O)N1CCOCC1	0	1	88*	5	4	42
Cc1ccc(C)c(Cn2c(C(=O)OC(C)C)cc3c2ccn3C)c1	9	2	-1	10	3	23
SMILES	CF NFkB inh	KKLEB tox	Shn3 3UTR inh	TRPM1 prom inh	HIF-2a inh	Peg3 promoter
O=C(Nc1nc2ccc(F)cc2s1)c1ccc([N+](=O)[O-])o1	81*	-62*	-52	/	-177	67*
CCOC(=O)CCc1c(C)c2ccc(OCc3cc([N+](=O)[O-])ccc3OC)cc2oc1=O	3	-54*	0	9	18	0
CSc1ccc(/C=C(\C#N)C(=O)Nc2cccc(C)c2)cc1	-2	6	-70	-40	-192	-246
CC[C@H](C)[C@@H](CNC)NC[C@@H](Cc1ccc(O)cc1)NCC(C)(C)C	-35	-2	18	-2	3	-11
COCCn1c(SCC(=O)NCC2CCCO2)nc2c(c1=O)SCC2 (stereo not drawn)	-11	8	-1	-6	3	-3
COc1ccc([C@H]2CC(=O)C=C(c3ccc4c(c3)OCO4)C2)cc1OC	1	-5	86*	/	-14	5
COCc1c(C(=O)NC(C)c2ccc(S(N)(=O)=O)cc2)oc2ccccc12 (stereo not drawn)	11	-16	13	6	1	6
Cc1cccc(N2CCN(S(=O)(=O)c3ccc4[nH]c(=O)ccc4c3)CC2)c1C	-15	12	25	/	-2	35
CC1CN(c2ccc([N+](=O)[O-])c(NCCOc3ccc(Cl)cc3)c2)CC(C)N1 (stereo not drawn)	-11	-18	-9	2	-16	77*
C=C[C@]1(C)C=C2C(=O)[C@@]3(O)OC(=O)[C@@]4(CCCC(C)(C)[C@H]34)[C@@]2(O)CC1	88*	-99*	95*	/	97*	99*
CCC(C)NC(=O)c1cc2c(=O)n(CC)c3ccccc3c2s1 (stereo not drawn)	-22	0	3	2	-81	-25
COCCN(Cc1ccccc1)C(=O)c1cc(-c2ccc(OC)c(OC)c2)nc2ccccc12	5	-2	19	-1	5	52*
Cc1nnc(Sc2cc(NCCO)c([N+](=O)[O-])c3nonc23)s1	-10	20	34	67*	25	31
COc1cc(CNC(=O)Nc2nc(C(N)Cc3ccc(C(F)(F)F)cc3)cs2)cc(OC)c1OC (stereo not drawn)	11	-4	-12	/	15	98*
Cc1ccc(C(C(=O)NCc2ccccc2)N(Cc2ccco2)C(=O)c2snc(C(N)=O)c2N)o1 (stereo not drawn)	22	-6	8	5	16	52*
O=[N+]([O-])/C=C\c1ccc(N2CCOCC2)cc1	25	-8	24	74*	55*	14
C=CCNC(=S)NNc1nc2c(c(=O)[nH]1)C1(CCCCC1)Cc1ccccc1-2	-5	6	-8	14	33	20
O=c1c2ccccc2sn1-c1ccc(F)cc1	32	-9	-13	9	-94	-65
O=C(Nc1nc2ccc(F)cc2s1)C1CCCO1 (stereo not drawn)	0	8	-122	-107	-195	-304
C=CCOC(=O)C1=C(C)N(C)C(=O)NC1c1cc2c(cc1Br)OCO2 (stereo not drawn)	-4	3	-3	-2	24	67*
